The values that follow come from PubChem BioAssay (NCATS).

The source made the active and inactive calls. Calls come from the whole dose curve; as a rule, active = well fitted curve in the direction sought with a large enough effect; inconclusive = small, poorly fitted or top-dose-only effect, or another doubt; inactive = no such curve, though single readings can be large or run the other way.

Chain of Thyrotropin receptor (Homo sapiens) (P16473 whole entry, looked up): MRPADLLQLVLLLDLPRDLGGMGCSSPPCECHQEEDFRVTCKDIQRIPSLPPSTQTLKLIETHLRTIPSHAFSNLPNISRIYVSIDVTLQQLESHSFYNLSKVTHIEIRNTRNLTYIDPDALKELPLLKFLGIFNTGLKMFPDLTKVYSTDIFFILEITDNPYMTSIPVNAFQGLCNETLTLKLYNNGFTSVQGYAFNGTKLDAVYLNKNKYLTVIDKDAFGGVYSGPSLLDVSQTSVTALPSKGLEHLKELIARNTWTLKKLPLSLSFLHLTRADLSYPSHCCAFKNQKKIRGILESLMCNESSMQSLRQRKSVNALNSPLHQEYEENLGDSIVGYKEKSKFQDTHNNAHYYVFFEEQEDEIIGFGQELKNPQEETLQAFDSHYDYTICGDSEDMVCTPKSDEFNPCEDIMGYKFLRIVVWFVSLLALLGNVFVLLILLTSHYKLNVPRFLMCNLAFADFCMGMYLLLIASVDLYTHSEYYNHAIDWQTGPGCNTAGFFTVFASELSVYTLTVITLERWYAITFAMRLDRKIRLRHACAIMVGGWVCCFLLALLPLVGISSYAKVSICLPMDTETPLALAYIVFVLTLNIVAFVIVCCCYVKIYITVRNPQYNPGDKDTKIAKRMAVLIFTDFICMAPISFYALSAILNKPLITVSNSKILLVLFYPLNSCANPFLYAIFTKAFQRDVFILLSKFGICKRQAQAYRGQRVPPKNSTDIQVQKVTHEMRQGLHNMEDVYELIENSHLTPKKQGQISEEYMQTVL

This assay has as its target Thyrotropin receptor (Homo sapiens) (UniProt P16473). Briefly: qHTS Assay for Antagonists of the Thyroid Stimulating Hormone Receptor (AID 488980). The conditions noted are these: TSHR-expressing cells, cAMP antagonist read-out; series mostly up to 57.5 µM. An excerpt: TSH is an alpha/beta heterodimeric glycoprotein hormone secreted from the anterior pituitary gland which belongs to the glycoprotein hormone family. The actions of TSH are mediated by a seven-transmembrane receptor, which upon TSH binding couples preferentially to the G-alpha (s) protein (Gs), resulting in activation of adenylate cyclase and increase in cyclic adenosine 3', 5' monophosphate (cAMP). The TSH receptor (THSR) is mainly expressed in thyroid follicular cells and regulates their growth and function. This cell based assay was conducted on a TSHR transfected HEK 293 cell line, measuring cAMP stimulation using antibody-based Homogeneous Time Resolved Fluorescence (HTRF).
Our goal is to identify small molecules that will inhibit (antagonize) the thyroid-stimulating hormone receptor (TSHR), a member of the 7 transmembrane-spanning receptor (7TMR) family of cell surface receptors. TSHR-mediated hyperthyroidism is important in thyroid pathology. The development of small molecule antagonists of TSHR may lead to therapeutic approaches for TSHR-mediated hyperthyroidism caused by constitutively activating mutations or stimulating auto-antibodies associated with Graves' disease. Graves' disease is the leading cause of hyperthyroidism and is caused by autoantibodies that stimulate TSHR (TsAbs) causing thyroid growth and unregulated overproduction of thyroid hormones and existing treatments have liabilities (agranulocytosis). In addition, TSHRs are known to be expressed in multiple extrathyroidal tissues including bone, brain, kidney, testis, fat and cells of the immune system but the role of the TSHR in these tissues is not clear. Therefore, TSHR antagonists/inverse agonists could be used as probes of extrathyroidal TSHR function. Finally, TSHR inverse agonists, which are a subclass of antagonists that inhibit agonist-independent (or basal or constitutive) TSHR signaling, could be used to inhibit TSH-independent signaling in patients with recurrent or metastatic thyroid cancer who are receiving thyroid hormone to suppress TSH.
An anti cAMP antibody contains a fluorescent cryptate tag (excitation 337 nm; emission 620 nm) and the acceptor is cAMP-d2 (excitation 620 nm; emission 665 nm). When antibody and cAMP-d2 interact and are excited by a 337 nm light, a FRET occurs resulting in emission at 665 nm. The assay is competition between cAMP-d2 and cAMP (from the cell lysate). The homogeneous protocol allows for one step dispense after stimulation that is automation friendly.
Step, Parameter, Value, Description
1, Cells, 3 uL, 2000 TSHR freshly harvested cells/well 1536 TC treated White solid bottom plate (Cells resuspended in 10 mM HEPES buffered HBSS and 70 uM RO 20-1724)
2, Compound, 23 nL, Libraries and controls
3, Compound, 1 uL, EC80 TSH (4 nM final)
5, Reagent, 2 uL, cAMP antibody diluted 1:20 in lysis buffer
6, Time, 30 minutes, Room temperature
7, Detector, HTRF settings, Viewlux
As for `O=C1c2ccccc2-c2n[nH]c3cccc1c23`, the result was inactive. For the molecule `NC(=NCc1ccccc1)NC(=O)c1nc(Cl)c(N)nc1N`, the result was inactive. Take `O=c1cc(N2CCOCC2)oc2c(-c3ccccc3)cccc12`: the outcome was inactive. Consider `CN(C)CCCC1(c2ccc(F)cc2)OCc2cc(C#N)ccc21` (configuration not stated), for which the outcome was inactive. Take `O=c1c(O)c(-c2cc(O)c(O)c(O)c2)oc2cc(O)cc(O)c12`: the outcome was inactive. For `Nc1nc(OCc2ccccc2)c2[nH]cnc2n1`, the outcome was inactive.

On to `CC(=O)O[C@H]1C(=O)[C@@]2(C)C([C@H](OC(=O)c3ccccc3)[C@]3(O)C[C@H](OC(=O)[C@H](O)[C@@H](NC(=O)c4ccccc4)c4ccccc4)C(C)=C1C3(C)C)[C@]1(OC(C)=O)CO[C@@H]1C[C@@H]2O` (some centres not stated), for which the result was inactive. In the case of `O=Nc1c(-c2c(O)[nH]c3cc(Br)ccc23)[nH]c2ccccc12`, the outcome was inactive. Turning to `CC1(C)NC(=O)N(c2ccc([N+](=O)[O-])c(C(F)(F)F)c2)C1=O`, the outcome was inactive. In the case of `CCN(CC)C(=S)SSC(=S)N(CC)CC` it was “inactive”. In the case of `CC(C)c1ccc2c(c1)c(SC(C)(C)C)c(CC(C)(C)C(=O)O)n2Cc1ccc(Cl)cc1`, the result was inactive. Under `COc1ccc2cc([C@H](C)C(=O)O)ccc2c1` stands “inactive”; under `O=C1NC(=O)C(c2ccccc2[N+](=O)[O-])=C1Nc1ccc(O)c(Cl)c1`, “inactive”. `CC(=O)N1CCN(c2ccc(OC[C@H]3CO[C@](Cn4ccnc4)(c4ccc(Cl)cc4Cl)O3)cc2)CC1`: the result was inactive. On to `CC1(C)C(=O)N(CCN2CCC(C(=O)c3ccc(F)cc3)CC2)c2ccccc21`, for which the outcome was inactive.

For the molecule `Cc1c(OCC(F)(F)F)ccnc1CS(=O)c1nc2ccccc2[nH]1` (configuration not stated), the result was inactive. On to `O=c1ccc2ccc(O)c(O)c2o1`, for which the outcome was inactive. Take `NCCCCNCCCN`: the result was inactive. In the case of `O=C(NCC1CCCCN1)c1cc(OCC(F)(F)F)ccc1OCC(F)(F)F` (configuration not stated), the outcome was inactive. With `OC(CN1CCN(c2cccc(Cl)c2)CC1)C(c1ccccc1)c1ccccc1` (configuration not stated), the result was inactive. Regarding `C[C@@H](N)C1CCC(C(=O)Nc2ccncc2)CC1` (some centres not stated), the result was inactive. Under `Cc1nc2n(c(=O)c1CCN1CCC(c3noc4cc(F)ccc34)CC1)CCCC2` stands “inactive”; under `C[C@H](Cc1ccc(O)c(O)c1)[C@@H](C)Cc1ccc(O)c(O)c1`, “inactive”; under `Cc1cc(O)c2c(c1)C(=O)c1cc(O)cc(O)c1C2=O`, “inactive”.

In the case of `O=C1c2c(O)cc(O)cc2OC(c2ccc(O)c(O)c2)C1O` (configuration not stated), the outcome was inactive. Under `Oc1ccc(-c2nc(-c3ccc(F)cc3)c(-c3ccncc3)[nH]2)cc1` stands “inactive”. As for `CNC[C@H](O)c1ccc(O)c(O)c1`, the result was inactive.

Regarding `Cc1cccc(C#Cc2ccccc2)n1`, the result was inactive. `COc1ccccc1N1CCN(CCN(C(=O)C2CCCCC2)c2ccccn2)CC1`: the outcome was inactive.

Consider `O=C(CCc1ccc(O)cc1)c1c(O)cc(O)cc1O`, for which the result was inactive. Under `NNc1nncc2ccccc12` stands “inactive”; under `O=c1c(O)c(-c2ccc(O)cc2O)oc2cc(O)cc(O)c12`, “inactive”.
